Calls of active or inactive are those of the source.

Test [1] is described as follows: binders of probe aFSTL3 on microarray, primary screen, stem cell growth factor project, biochemical, small-molecule microarray, fluorescence 635/667 (AID 1064).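 Note: measures binding of the biotinylated anti-FSTL3 antibody to printed compounds.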 To be noted: higher = more signal.
A short description of test [2]: binders from COS7 lysate, DM2A8 probe, primary screen, torsin A project, cell lysate, small-molecule microarray, fluorescence 635/667 (AID 1065). To be noted: higher = more signal, COS7 lysate expressing mutant human TOR1A.
Test [3] can be described thus: binders of probe aFGF2 on microarray, primary screen, stem cell growth factor project, biochemical, small-molecule microarray, fluorescence 635/667 (AID 1067).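 Note: measures binding of biotinylated aFGF2 protein to printed compounds on slides; z-score merges feature fluorescence and signal-to-noise across triplicate slides.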 The settings on record: higher = more signal.
Test [4] can be described thus: binders of probe aFGF10 on microarray, primary screen, stem cell growth factor project, biochemical, small-molecule microarray, fluorescence 635/667 (AID 1071).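 Note: score merges 667 nm spot intensity and signal to noise from triplicate slides.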 The settings on record: higher = more signal.
In test [5] the target is Neurogenic locus notch homolog protein 2 (Homo sapiens) (UniProt Q04721). Kind of test: Notch2 binders on small-molecule microarrays, primary screen, biochemical, small-molecule microarray, 635 nm fluorescence, stem cell growth factors (AID 1073). The settings on record: Notch2 binding, higher = more signal.
Sequence of Neurogenic locus notch homolog protein 2 (Homo sapiens) (Q04721 whole entry, looked up, canonical isoform): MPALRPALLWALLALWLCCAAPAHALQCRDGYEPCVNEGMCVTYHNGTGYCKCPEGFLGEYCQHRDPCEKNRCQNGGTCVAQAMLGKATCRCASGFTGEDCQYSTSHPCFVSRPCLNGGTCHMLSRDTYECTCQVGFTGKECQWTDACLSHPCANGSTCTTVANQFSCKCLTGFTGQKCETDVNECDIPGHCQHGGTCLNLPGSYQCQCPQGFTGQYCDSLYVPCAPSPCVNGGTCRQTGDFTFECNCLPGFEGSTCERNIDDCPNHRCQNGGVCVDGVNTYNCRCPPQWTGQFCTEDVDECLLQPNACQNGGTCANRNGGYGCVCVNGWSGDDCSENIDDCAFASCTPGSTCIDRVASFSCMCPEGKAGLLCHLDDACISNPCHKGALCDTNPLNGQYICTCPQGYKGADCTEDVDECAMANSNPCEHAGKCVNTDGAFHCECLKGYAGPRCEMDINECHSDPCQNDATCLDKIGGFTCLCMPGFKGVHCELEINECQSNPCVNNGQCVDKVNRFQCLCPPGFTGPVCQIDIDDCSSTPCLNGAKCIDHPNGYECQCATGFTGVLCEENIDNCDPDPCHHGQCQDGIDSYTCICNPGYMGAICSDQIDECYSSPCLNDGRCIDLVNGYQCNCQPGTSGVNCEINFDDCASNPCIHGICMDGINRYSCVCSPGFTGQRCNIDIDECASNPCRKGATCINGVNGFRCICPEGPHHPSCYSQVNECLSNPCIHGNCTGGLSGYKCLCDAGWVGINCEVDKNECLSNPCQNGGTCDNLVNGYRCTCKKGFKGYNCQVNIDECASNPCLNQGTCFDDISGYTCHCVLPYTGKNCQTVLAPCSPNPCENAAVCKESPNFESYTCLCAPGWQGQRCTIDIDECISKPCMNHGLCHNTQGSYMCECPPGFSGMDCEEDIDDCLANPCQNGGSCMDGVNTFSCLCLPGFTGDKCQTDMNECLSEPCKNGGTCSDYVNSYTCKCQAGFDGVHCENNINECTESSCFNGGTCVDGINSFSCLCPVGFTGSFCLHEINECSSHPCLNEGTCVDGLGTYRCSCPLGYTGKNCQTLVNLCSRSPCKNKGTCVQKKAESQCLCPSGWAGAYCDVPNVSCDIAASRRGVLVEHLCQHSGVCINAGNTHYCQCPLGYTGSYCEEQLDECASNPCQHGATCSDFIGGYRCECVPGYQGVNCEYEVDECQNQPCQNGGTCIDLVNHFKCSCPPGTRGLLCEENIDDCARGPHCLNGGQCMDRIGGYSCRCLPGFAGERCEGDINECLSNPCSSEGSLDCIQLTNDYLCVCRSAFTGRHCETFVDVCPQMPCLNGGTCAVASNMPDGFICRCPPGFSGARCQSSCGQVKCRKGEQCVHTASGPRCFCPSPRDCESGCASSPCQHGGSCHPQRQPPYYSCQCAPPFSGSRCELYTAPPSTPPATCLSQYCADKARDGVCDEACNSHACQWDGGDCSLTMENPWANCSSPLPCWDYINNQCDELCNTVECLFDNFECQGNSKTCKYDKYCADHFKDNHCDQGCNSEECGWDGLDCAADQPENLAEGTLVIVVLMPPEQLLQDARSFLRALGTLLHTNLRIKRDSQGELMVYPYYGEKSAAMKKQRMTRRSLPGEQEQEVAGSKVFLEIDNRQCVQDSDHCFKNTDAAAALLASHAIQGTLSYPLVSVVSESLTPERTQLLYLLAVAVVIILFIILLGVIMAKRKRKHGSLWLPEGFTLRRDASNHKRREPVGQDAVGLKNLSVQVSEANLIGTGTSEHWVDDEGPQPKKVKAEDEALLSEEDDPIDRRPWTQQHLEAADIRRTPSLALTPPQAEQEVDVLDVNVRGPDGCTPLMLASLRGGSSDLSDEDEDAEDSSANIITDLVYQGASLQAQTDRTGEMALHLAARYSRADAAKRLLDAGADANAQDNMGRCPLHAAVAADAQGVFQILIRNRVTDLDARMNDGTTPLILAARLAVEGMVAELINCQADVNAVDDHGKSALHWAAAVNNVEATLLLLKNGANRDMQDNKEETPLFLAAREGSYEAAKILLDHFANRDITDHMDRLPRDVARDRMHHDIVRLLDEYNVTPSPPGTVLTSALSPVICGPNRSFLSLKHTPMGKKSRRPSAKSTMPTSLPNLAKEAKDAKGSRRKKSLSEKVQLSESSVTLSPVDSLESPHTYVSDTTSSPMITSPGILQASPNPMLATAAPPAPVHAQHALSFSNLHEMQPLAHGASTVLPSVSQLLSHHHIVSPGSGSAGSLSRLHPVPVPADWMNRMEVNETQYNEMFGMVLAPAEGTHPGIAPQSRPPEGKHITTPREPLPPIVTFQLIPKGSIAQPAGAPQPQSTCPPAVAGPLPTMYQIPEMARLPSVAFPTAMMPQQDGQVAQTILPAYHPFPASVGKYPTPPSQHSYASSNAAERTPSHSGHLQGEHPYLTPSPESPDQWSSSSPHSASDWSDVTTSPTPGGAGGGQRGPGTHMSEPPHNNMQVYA
Test [6] addresses Pro-neuregulin-1, membrane-bound isoform (Homo sapiens) (UniProt Q02297). Kind of test: NRG1 binders on small-molecule microarrays, primary screen, psychiatric disease protein project, biochemical, small-molecule microarray, fluorescence 635/667 (AID 1075).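 Note: score combines 667 nm spot fluorescence with signal to noise.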 To be noted: NRG1 binding, 635 nm fluorescence, higher = more signal.
The test system of test [7] is Neuregulin-1 EGF-like domain. The test can be described thus: binders of neuregulin-1 EGF-like domain, primary screen, biochemical, small-molecule microarray, 635 nm fluorescence (AID 1081).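 Note: binding of the protein to compounds printed on small-molecule microarray slides.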 The settings on record: small-molecule microarray binding, higher = more signal.
The nature of test [8]: FRG1 promoter luciferase signal modulators, primary screen, FRG1 inhibition for FSHD, cell-based, C2C12 myotubes, firefly/Renilla luciferase, luminescence (AID 1084). The settings on record: higher = more signal, called active from +8 up or from −8 down.
Test [9] is described as follows: binders of probe aFST on microarray, primary screen, stem cell growth factor project, biochemical, small-molecule microarray, fluorescence 635/667 (AID 1086).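 Note: score merges 667 nm fluorescence with signal-to-noise of each printed compound spot.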 To be noted: higher = more signal.
A short description of test [10]: binders of probe aHhip on microarray, primary screen, stem cell growth factor project, biochemical, small-molecule microarray, fluorescence 635/667 (AID 1087).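 Note: score merges spot fluorescence at 667nm with spot signal to noise ratio.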 To be noted: higher = more signal.
In test [11] the test system is PRMT1 (protein arginine N-methyltransferase 1). Kind of test: PRMT1 binders on small-molecule microarrays, primary screen, biochemical, small-molecule microarray, 635 nm fluorescence (AID 1088).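 Note: binding of Prmt1 protein to compounds spotted on small-molecule microarray slides.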 The settings on record: small-molecule microarray binding, higher = more signal.
Test [12] is described as follows: yeast growth modulation, basal conditions, primary screen, YJM789 clinical isolate, OD600, 24 h (AID 1089).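 Note: growth of clinical yeast isolate S. cerevisiae YJM 789 seeded 1000 cells per well; test concentration not given here.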 To be noted: S. cerevisiae YJM789 growth, higher = more signal, called active from +8 up or from −8 down.
Test [13] can be described thus: fission yeast growth modulation, primary screen, strain 972, OD600, 24 h, no modulator (AID 1090).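 Note: basal condition with compound alone and no growth modifier present; test concentration not given here.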 The settings on record: S. pombe 972 growth, higher = more signal, called active from +8 up or from −8 down.
The nature of test [14]: S. cerevisiae growth modulation with rapamycin, primary screen, strain BY4716, OD600, 96 h (AID 1091). Note: test concentration not given here. To be noted: higher = more signal, called active from +8 up or from −8 down.
Test [15] concerns the target Torsin-1A-interacting protein 2 (Homo sapiens) (UniProt Q8NFQ8). The test can be described thus: LULL1 binders on small-molecule microarray, primary screen, cell lysate, human LULL1 lysate, 635/667 nm fluorescence (AID 1092).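 Note: probe is lysate of COS7 cells overexpressing human LULL1; score merges per-feature 667 nm fluorescence with signal-to-noise.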 To be noted: hLULL1 lysate binding, 635 nm fluorescence, higher = more signal.
Test [16] in a line: E. coli growth modulation, two-sided OD650, primary screen, E. coli filamentation project, strain DRC41, 24 h (AID 1093).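 Note: MC1000 strain lacking acrAB efflux and sulA so SOS filamentation is blocked; test concentration not given here.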 To be noted: OD650, 24 h, higher = more signal, called active from +8 up or from −8 down.
Test [17] in a line: small-molecule microarray binders of probe aLefty2, primary screen, biochemical, biotinylated probe, 635/667 nm fluorescence (AID 1094).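 Note: score merges spot fluorescence near 667 nm with spot signal-to-noise ratio.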 To be noted: higher = more signal.
The subject of test [18] is Noggin (protein binding on small-molecule microarray). The test can be described thus: Noggin binders on small-molecule microarray, primary screen, biochemical, 635/667 nm fluorescence (AID 1095).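 Note: score merges 667 nm feature fluorescence with signal to noise over triplicate slides.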 The settings on record: 635 nm fluorescence, higher = more signal.
Test [19] has as its target Neurogenic locus notch homolog protein 3 (Homo sapiens) (UniProt Q9UM47). Kind of test: NOTCH3 binders on small-molecule microarray, primary screen, biochemical, 635/667 nm fluorescence (AID 1096). To be noted: NOTCH3 binding, 635 nm fluorescence, higher = more signal.
Test [20] can be described thus: small-molecule microarray binders of probe aEGFR, primary screen, biochemical, biotinylated probe, 635/667 nm fluorescence (AID 1097).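 Note: probe is a biotinylated anti-EGFR antibody binding compounds printed on slides; score combines fluorescence near 667 nm and signal to noise of each spot.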 To be noted: higher = more signal.

Sequence of Pro-neuregulin-1, membrane-bound isoform (Homo sapiens) (Q02297 whole entry, looked up, the tested form may be a part, canonical isoform): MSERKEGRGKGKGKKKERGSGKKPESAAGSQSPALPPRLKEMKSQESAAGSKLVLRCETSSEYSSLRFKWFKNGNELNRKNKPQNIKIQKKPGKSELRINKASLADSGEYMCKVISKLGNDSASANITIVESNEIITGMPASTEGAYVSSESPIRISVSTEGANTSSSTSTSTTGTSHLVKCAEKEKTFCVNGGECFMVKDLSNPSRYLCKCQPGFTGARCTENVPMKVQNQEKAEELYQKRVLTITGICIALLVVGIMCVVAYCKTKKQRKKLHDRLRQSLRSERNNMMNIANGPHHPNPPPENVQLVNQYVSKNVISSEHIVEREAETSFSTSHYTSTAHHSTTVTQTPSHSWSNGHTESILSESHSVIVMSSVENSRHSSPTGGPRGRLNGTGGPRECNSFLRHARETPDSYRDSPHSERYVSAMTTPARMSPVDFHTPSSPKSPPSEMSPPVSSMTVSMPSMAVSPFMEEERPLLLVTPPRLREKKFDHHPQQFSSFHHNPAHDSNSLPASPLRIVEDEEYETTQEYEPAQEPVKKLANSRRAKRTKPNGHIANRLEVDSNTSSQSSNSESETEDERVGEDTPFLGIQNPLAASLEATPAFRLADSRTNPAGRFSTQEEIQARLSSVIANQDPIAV
Sequence of Torsin-1A-interacting protein 2 (Homo sapiens) (Q8NFQ8 whole entry, looked up): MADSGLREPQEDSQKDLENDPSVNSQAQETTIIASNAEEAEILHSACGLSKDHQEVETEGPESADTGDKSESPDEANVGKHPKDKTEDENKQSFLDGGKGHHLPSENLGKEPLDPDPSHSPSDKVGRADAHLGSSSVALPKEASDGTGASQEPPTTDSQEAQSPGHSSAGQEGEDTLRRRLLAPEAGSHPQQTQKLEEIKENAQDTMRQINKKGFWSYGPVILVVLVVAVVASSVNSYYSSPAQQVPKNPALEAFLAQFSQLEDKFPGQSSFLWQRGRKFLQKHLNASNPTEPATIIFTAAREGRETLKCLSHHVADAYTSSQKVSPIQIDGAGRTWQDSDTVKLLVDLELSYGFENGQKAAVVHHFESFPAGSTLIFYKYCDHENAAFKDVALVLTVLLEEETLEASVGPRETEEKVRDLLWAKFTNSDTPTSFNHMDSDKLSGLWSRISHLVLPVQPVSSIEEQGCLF

Regarding `CCCC=C(CCC)[C@@H](NS(=O)(=O)c1ccccc1)c1ccc(C(F)(F)F)cc1`, the composite z-score is -0.201 in test [1]; 0.322 in test [2]; 0.174 in [3]; 0.96 in test [4]; 1.55 in test [5]; 1.52 in [6]. Besides, the composite z-score in [7] worked out at 1.13; in test [9], 1.05; in [10] it was 0.28; in test [11] it was 1.39; in [15], 3.47; in test [17], 0.413. Also, the composite z-score in test [18] was determined as 0.554; in test [19], 1.08; in test [20] it was 0.132. Further, the z-score in [8] was -2.28 (inactive); in test [12], 0.3 (inactive); in test [13], 1.39 (inactive); in test [14] it was 12.1 (active); in test [16] it was -0.644 (inactive).

With `O=C1O[C@H](c2ccccc2)[C@H](c2ccccc2)N2[C@H]1[C@@H](C(=O)N1CCN(c3ncccn3)CC1)[C@]1(C(=O)Nc3ccc(C#CCCO)cc31)[C@H]2c1ccccc1OCCO`, the composite z-score in test [1] is -0.301; in [2], 0.851; in test [3], 0.0002; in test [4], 0.931; in [5], 1.33; in test [6] it was 1.64. The composite z-score in test [7] was 0.965; in test [9], 0.312; in test [10], 0.0219; in test [11], 1.54; in test [15] it was 2.79; in [17] it was -0.166. Moreover, the composite z-score in [18] is 0.942; in test [19] it was 1.06; in [20], -0.0014. The z-score in [8] is -0.363 (inactive); in [12] it was 1.36 (inactive); in [13], -1.62 (inactive); in [14], 3.87 (inactive); in test [16], 0.797 (inactive).

In the case of `Cc1ccc(S[C@]2(C(=O)O)CC(=O)N(C3CCCCC3)[C@@H]2c2ccc(CO)cc2)cc1`, the composite z-score in test [1] was -0.27; in test [2] it was 0.333; in [3], -0.0943; in test [4], -0.315; in test [5] it was 0.555; in test [6], 1.36. In addition, the composite z-score in test [7] was 0.962; in [9], 0.157; in [10], 0.0496; in [11], 1.42; in test [15], 2.82; in test [17] it was -0.132. The composite z-score stood at 0.243 in test [18], 0.233 in test [19] and 0.0346 in test [20]. Also, the z-score in test [8] was -1.02 (inactive); in test [12] it was 0.316 (inactive); in [13] it was 0.222 (inactive); in test [14], 9.82 (active); in test [16] it was 0.999 (inactive).

With `CCCNC(=O)[C@@H]1c2ccccc2C(=O)N(CC23CC4CC(CC(C4)C2)C3)[C@H]1c1ccc(CO)cc1`, the composite z-score is -0.371 in test [1]; -0.101 in test [2]; -0.0588 in test [3]; 0.618 in test [4]; 1.56 in test [5]; 1.3 in test [6]. Moreover, the composite z-score in test [7] worked out at 1.26; in test [9], 1.3; in [10], 0.0373; in test [11], 1.44; in test [15], 2.79; in test [17] it was 0.267. Moreover, the values for the composite z-score in test [18], in test [19] and in [20] were 0.406, 1.1 and 0.167, respectively. Besides, the z-score in [8] was -2.41 (inactive); in test [12], -0.449 (inactive); in [13], -1.63 (inactive); in test [14] it was 0.835 (inactive); in [16] it was -0.693 (inactive).

On to `C=CCOC(=O)[C@@H]1[C@H]2C(=O)O[C@H](c3ccccc3)[C@H](c3ccccc3)N2[C@H](c2ccc(OCCOC(=O)[C@@H]3C[C@@H]4C(=O)N5CCC[C@H]5C(=O)N4[C@@H]3c3cccc(OCCO)c3)cc2)[C@@]12C(=O)Nc1ccc(I)cc12`, for which the composite z-score is -0.396 in test [1]; 0.313 in test [2]; -0.0927 in test [3]; 0.0951 in test [4]; 0.115 in [5]; 0.311 in test [6]. Also, the composite z-score in test [7] was 1.17; in test [9], 0.252; in [10], -0.236; in test [11], 1.55; in test [15], 2.49; in test [17], -0.0756. For the same compound, the figures for the composite z-score in test [18], in test [19] and in test [20] were 1.9, 1.11 and -0.0387, respectively. Also, the z-score in test [8] is 0.184 (inactive); in test [12] it was 0.581 (inactive); in [13] it was 1.05 (inactive); in [14] it was 2.18 (inactive); in test [16], 0.949 (inactive).
